The record followed here is the OligoGym collection.
Further: reference of the scale not given here.

For the first experiment, the target named is ALDH9A1. Put plainly: pooled miR-30 sensor sort-seq; sequence = guide strand. Conditions: shRNA.
As for TAATACTCCAGGCACTGCCAGG, the sensor-assay potency score (higher = more potent) was -1.24.

For TAATACACAAGGTCTCATGTAA, the sensor-assay potency score (higher = more potent) came to 0.189.

In turn, TTCAGTTGTACTGCCTCTGTAA returned a sensor-assay potency score (higher = more potent) of -0.536.

In the case of TAACACTTTAGCACCCTGCTCC, the sensor-assay potency score (higher = more potent) is 0.132.

The target of another experiment is ALG10B. The description is as above. Conditions: shRNA.
As for TTCATGACTACTCCGATCGCCA, the sensor-assay potency score (higher = more potent) is -0.64.

For the sequence TAAAGTGTTGGAAATACTGCTA, the sensor-assay potency score (higher = more potent) was -0.0567.

Regarding TAATTTTGCTAGGAGACAGGAG, the sensor-assay potency score (higher = more potent) is -0.56.

Regarding TTTCTGAGGAACTATAACAATG, the sensor-assay potency score (higher = more potent) was -1.85.

For the sequence TTTTGTGCAATGACATTCCCTG, the sensor-assay potency score (higher = more potent) came out at 0.314.

Sequence ACTATAACAATGAACAAGCATA registered a sensor-assay potency score (higher = more potent) of -1.35.

TTGCATAGCAACTCAGTTCACA had a sensor-assay potency score (higher = more potent) of -0.443.

TATTTCAGAATTGCATATCTTT: the sensor-assay potency score (higher = more potent) was -0.42.

The target in the next experiment is ALG3. The description is as above. Conditions: shRNA.
In turn, TGGGTCATTGAAGAGCCGCAGC yielded a sensor-assay potency score (higher = more potent) of -1.28.

Take TAGGTACCATTGATGACGCCTT: the sensor-assay potency score (higher = more potent) is -0.738.

Sequence ATAGTCATAGGTACCATTGATG came in with a sensor-assay potency score (higher = more potent) of -0.727.

In the case of TGAGGGTAGACTCAGGTCCTGA, the sensor-assay potency score (higher = more potent) is -1.65.

TAGAACTGGTAGTGGAGGGAGC yielded a sensor-assay potency score (higher = more potent) of -0.534.

In turn, ATAGATCAAGAAGACAAGCAGC showed a sensor-assay potency score (higher = more potent) of -0.15.

In turn, TTGATGACGCCTTCTACCTCGG displayed a sensor-assay potency score (higher = more potent) of -0.378.

In turn, TATAGTCATAGGTACCATTGAT returned a sensor-assay potency score (higher = more potent) of -0.777.

The sequence TATGTGTTCCAGGAGAGCTCGA yielded a sensor-assay potency score (higher = more potent) of -0.768.

Consider TAAAGATGTACACGAAACCAGC, for which the sensor-assay potency score (higher = more potent) was -1.12.

AAGAGCAGCACATTCATCTTCA had a sensor-assay potency score (higher = more potent) of 0.161.

For ATGTACACGAAACCAGCTGGGT, the sensor-assay potency score (higher = more potent) is -1.42.

Another experiment concerns the target ALOX12B. The description is as above. As to conditions: shRNA.
Take TGCACATAGTTGCAGTACCAAG: the sensor-assay potency score (higher = more potent) is -2.04.

In the case of TCTGATCTCCTCTTTTCTGTGC, the sensor-assay potency score (higher = more potent) turned out to be 0.286.

Turning to AATGCTGTTGATCTGGACGGTG, the sensor-assay potency score (higher = more potent) was -0.387.

TCGCCAGTGGTAGAAGTCCTGC returned a sensor-assay potency score (higher = more potent) of -1.5.

Sequence TTGCAGTCCAACAGGCCGCGGA came in with a sensor-assay potency score (higher = more potent) of -0.697.

Consider TAGAAGTCCTGCTTGGCTCTGA, for which the sensor-assay potency score (higher = more potent) was found to be 0.53.

TTGGCTAGCAGCCAGTCCCACT registered a sensor-assay potency score (higher = more potent) of -1.48.

The sequence TAGCCATTCCACTCAGGCCGGT came in with a sensor-assay potency score (higher = more potent) of -1.01.

Turning to TCACATACTTCTCCAGTGCATT, the sensor-assay potency score (higher = more potent) is -1.5.

As for ATAATAGGTGATGATCTCCGTC, the sensor-assay potency score (higher = more potent) is -0.228.

The sequence TCATTGAGGAGAACGGCCCGGC gave a sensor-assay potency score (higher = more potent) of 0.146.

Take TTGATCTGGACGGTGTATCGGG: the sensor-assay potency score (higher = more potent) is -0.0019.

Regarding TTAAAGTTGATGAGAATTGGGA, the sensor-assay potency score (higher = more potent) was -0.16.

As for TCATCTGCTGTTGTCTTTCCTG, the sensor-assay potency score (higher = more potent) is -0.399.

On to AACTTGTCTGGGATCCGCGTGC, for which the sensor-assay potency score (higher = more potent) was found to be 0.172.

Sequence TTGCCAGGGAAAATTTTCCTAA gave a sensor-assay potency score (higher = more potent) of -0.741.
